Records with an inconclusive call do not appear. Calls of active or inactive are those of the source. How the source made its calls, unless noted: active means hit-call score of the fitted dose curve at least 0.9, where 1 is the maximum; inconclusive means response in the unintended direction; inactive means score below 0.9.

For experiment [1], the target named is Retinoic acid receptor RXR-alpha (Homo sapiens) (UniProt P19793). The experiment is described as follows: ATG_RXRa_TRANS: Attagene TRANS-FACTORIAL HepG2 Assay for human Retinoid X Receptor alpha (RXRa) (AID 2283012). In outline:
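Chimeric NR-GAL4 trans-activation in HepG2, 24 h treatment; reporter transcripts quantified by fluorescence on capillary electrophoresis, analysed for upward change from DMSO.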

Experiment [2] addresses human Thyroid Receptor alpha (THRa1), THRA (gene 7067) (UniProt P10827). The experiment is described as follows: ATG_THRa1_TRANS: Attagene TRANS-FACTORIAL HepG2 Assay for human Thyroid Receptor alpha (THRa1) (AID 2283014). The essentials:
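Measured here is mRNA from a GAL4-UAS reporter in transfected HepG2 cells carrying a Gal4-fused receptor, 24 h post-dose. DMSO served as negative control and baseline.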

The target in experiment [3] is human Vitamin D Receptor (VDR), VDR (gene 7421) (UniProt P11473). The experiment is described as follows: ATG_VDR_TRANS: Attagene TRANS-FACTORIAL HepG2 Assay for human Vitamin D Receptor (VDR) (AID 2283022). The essentials: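 Multiplexed TRANS reporter in HepG2; 24 h treatment; reporter mRNA by RT-PCR plus capillary electrophoresis; upregulation scored relative to DMSO.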

In experiment [4] the target is human Retinoid X Receptor beta (RXRb), RXRB (gene 6257) (UniProt P28702). The experiment is described as follows: ATG_RXRb_TRANS: Attagene TRANS-FACTORIAL HepG2 Assay for human Retinoid X Receptor beta (RXRb) (AID 2283013). In outline:
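After a 24 h incubation with test chemical, transfected HepG2 cells carrying NR-Gal4 fusions and GAL4-UAS reporter transcription units yield RNA whose reporter cDNA is FAM-labelled, HpaI-cut and sized by capillary electrophoresis; increases over DMSO are scored.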

Read-out in experiment [5]: E-selectin (Homo sapiens) (UniProt P16581)
The experiment is described as follows: BSK_3C_Eselectin: BioMAP Diversity Plus: 3C Assay for Eselectin Biomarker Activity (AID 2283015; active means hit-call score of the fitted dose curve at least 0.9, where 1 is the maximum; inactive means score below 0.9). As to conditions: primary human endothelial cells (HUVEC); actives raise or lower the signal. In outline: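 Endpoint derived by bidirectional fitting against DMSO vehicle; signal is ELISA-detected E-selectin from primary HUVEC at 24 h post-dosing, with parallel SRB staining (0.1% SRB, 560 nm) flagging cytotoxicity.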

Read-out in experiment [6]: Interleukin-1 alpha (IL1a), IL1A (gene 3552)
The experiment is described as follows: BSK_BE3C_IL1a: BioMAP Diversity Plus: BE3C Assay for Interleukin-1 alpha (IL1a) Biomarker Activity (AID 2283016; active means hit-call score of the fitted dose curve at least 0.9, where 1 is the maximum; inactive means score below 0.9). As to conditions: primary human bronchial epithelial cells; actives raise or lower the signal. In outline:
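Measured in human lung primary bronchial epithelial cells: IL-1a by ELISA at 24 h after dosing, with bidirectional fitting against DMSO.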

Read-out in experiment [7]: Monocyte Chemoattractant Protein-1 (MCP1), CCL2 (gene 6347)
The experiment is described as follows: BSK_3C_MCP1: BioMAP Diversity Plus: 3C Assay for Monocyte Chemoattractant Protein-1 (MCP1) Biomarker Activity (AID 2283017; active means hit-call score of the fitted dose curve at least 0.9, where 1 is the maximum; inactive means score below 0.9). As to conditions: primary human endothelial cells (HUVEC); actives raise or lower the signal. The essentials:
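Using human vascular primary endothelium, researchers measured MCP-1 by ELISA 24 h after treatment, with DMSO serving as negative control for bidirectional fitting.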

Read-out in experiment [8]: Monocyte Chemoattractant Protein-1 (MCP1), CCL2 (gene 6347)
The experiment is described as follows: BSK_4H_MCP1: BioMAP Diversity Plus: 4H Assay for Monocyte Chemoattractant Protein-1 (MCP1) Biomarker Activity (AID 2283018; active means hit-call score of the fitted dose curve at least 0.9, where 1 is the maximum; inactive means score below 0.9). As to conditions: primary human endothelial cells (HUVEC); actives raise or lower the signal. In outline: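 Primary human umbilical vein endothelium is exposed to chemical for 24 h before MCP-1 is assayed by ELISA. Concentration-response fitted bidirectionally relative to DMSO.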

Read-out in experiment [9]: Human Leukocyte Antigen - DR isotype (HLADR), HLA-DRA (gene 3122)
The experiment is described as follows: BSK_3C_HLADR: BioMAP Diversity Plus: 3C Assay for Human Leukocyte Antigen - DR isotype (HLADR) Biomarker Activity (AID 2283019; active means hit-call score of the fitted dose curve at least 0.9, where 1 is the maximum; inactive means score below 0.9). As to conditions: primary human endothelial cells (HUVEC); actives raise or lower the signal. The essentials: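 Compound added to primary HUVEC cultures, 24 h incubation, then HLA-DR determined by ELISA; endpoint derived by bidirectional fitting relative to DMSO negative control.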

Read-out in experiment [10]: Interleukin-8 (IL8), CXCL8 (gene 3576)
The experiment is described as follows: BSK_3C_IL8: BioMAP Diversity Plus: 3C Assay for Interleukin-8 (IL8) Biomarker Activity (AID 2283020; active means hit-call score of the fitted dose curve at least 0.9, where 1 is the maximum; inactive means score below 0.9). As to conditions: primary human endothelial cells (HUVEC); actives raise or lower the signal. The essentials:
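Using DMSO-treated wells as the baseline, bidirectional curve fitting was applied to ELISA-measured IL-8 from human umbilical vein endothelial cultures sampled 24 h after compound addition.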

Read-out in experiment [11]: Monokine induced gamma interferon (MIG), CXCL9 (gene 4283)
The experiment is described as follows: BSK_3C_MIG: BioMAP Diversity Plus: 3C Assay for Monokine induced gamma interferon (MIG) Biomarker Activity (AID 2283021; active means hit-call score of the fitted dose curve at least 0.9, where 1 is the maximum; inactive means score below 0.9;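 further: MIG protein level measured by immunoassay in the treated endothelial cultures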). As to conditions: primary human endothelial cells (HUVEC); actives raise or lower the signal. In outline: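 ELISA-measured MIG in dosed HUVEC 3C cultures at 24 h, analysed by bidirectional fitting with DMSO defining baseline activity.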

Experiment [12] is described as follows: BSK_3C_SRB: Viability Assessment in the BioMAP Diversity Plus: 3C Assay (AID 2283023; active means hit-call score of the fitted dose curve at least 0.9, where 1 is the maximum; inactive means score below 0.9;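 further: cells read 24 h after compound dosing; fitted both ways against DMSO so a hit may be signal rise or drop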). As to conditions: primary human endothelial cells (HUVEC). The essentials: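 Overt cytotoxicity is gauged in parallel confluent HUVEC cultures by SRB total-protein staining at the time of biomarker measurement, 24 h after dosing. Gain or loss of signal is fitted versus DMSO.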

Read-out in experiment [13]: Matrix Metallopeptidase 1 (MMP1), MMP1 (gene 4312)
The experiment is described as follows: BSK_BE3C_MMP1: BioMAP Diversity Plus: BE3C Assay for Matrix Metallopeptidase 1 (MMP1) Biomarker Activity (AID 2283024; active means hit-call score of the fitted dose curve at least 0.9, where 1 is the maximum; inactive means score below 0.9). As to conditions: primary human bronchial epithelial cells; actives raise or lower the signal. In outline: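 In this multiplexed primary-cell system, human bronchial epithelium received chemicals for 24 h before an ELISA for MMP1. Values reflect bidirectional fits normalised to the DMSO baseline.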

Read-out in experiment [14]: Pselectin, SELP (gene 6403)
The experiment is described as follows: BSK_4H_Pselectin: BioMAP Diversity Plus: 4H Assay for Pselectin Biomarker Activity (AID 2283026; active means hit-call score of the fitted dose curve at least 0.9, where 1 is the maximum; inactive means score below 0.9). As to conditions: primary human endothelial cells (HUVEC); actives raise or lower the signal. In outline:
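Bidirectional fits against DMSO gave the endpoint. Cells: primary human umbilical vein endothelium, chemical-treated for 24 h before ELISA detection of P-selectin.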

Experiment [15] can be described thus: BSK_4H_SRB: Viability Assessment in the BioMAP Diversity Plus: 4H Assay (AID 2283027; active means hit-call score of the fitted dose curve at least 0.9, where 1 is the maximum; inactive means score below 0.9;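 further: cells exposed to compound for 24 h before staining; curves fitted both ways versus DMSO so AC50 may be loss or gain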). As to conditions: primary human endothelial cells (HUVEC). In outline:
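HUVEC, 24 h post-dose; 10% TCA fix, 0.1% SRB stain, A560 nm. Total protein = overt cytotoxicity, parallel to biomarker read. Bidirectional fit vs DMSO baseline.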

Experiment [16] can be described thus: BSK_BE3C_SRB: Viability Assessment in the BioMAP Diversity Plus: BE3C Assay (AID 2283028; active means hit-call score of the fitted dose curve at least 0.9, where 1 is the maximum; inactive means score below 0.9). As to conditions: primary human bronchial epithelial cells. The essentials:
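SRB total-protein staining (0.1%, after TCA fixation) of chemically dosed human bronchial epithelial primary cells at 24 h; DMSO serves as the negative control for bidirectional curve fitting.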

Read-out in experiment [17]: Urokinase-type plasminogen activator receptor (uPAR), PLAUR (gene 5329)
The experiment is described as follows: BSK_4H_uPAR: BioMAP Diversity Plus: 4H Assay for Urokinase-type plasminogen activator receptor (uPAR) Biomarker Activity (AID 2283030; active means hit-call score of the fitted dose curve at least 0.9, where 1 is the maximum; inactive means score below 0.9). As to conditions: primary human endothelial cells (HUVEC); actives raise or lower the signal. The essentials: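 Endpoint derived via bidirectional curve fitting against DMSO baseline; readout was ELISA detection of uPAR on umbilical vein endothelial cells at 24 h post-treatment, with SRB-stained parallel cultures assessing cytotoxicity.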

Read-out in experiment [18]: Vascular endothelial growth factor receptor 2 (Homo sapiens) (UniProt P35968)
The experiment is described as follows: BSK_4H_VEGFRII: BioMAP Diversity Plus: 4H Assay for Vascular endothelial growth factor receptor 2 (VEGFR2) Biomarker Activity (AID 2283031; active means hit-call score of the fitted dose curve at least 0.9, where 1 is the maximum; inactive means score below 0.9;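 further: cell-surface VEGFR2 protein level quantified by ELISA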). As to conditions: primary human endothelial cells (HUVEC); actives raise or lower the signal. In outline:
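In this multiplexed HUVEC system, biomarker ELISA was performed after 24 h chemical exposure. Parallel SRB staining (TCA fixation, 560 nm) tracked cytotoxicity; DMSO served as baseline.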

Read-out in experiment [19]: Human Leukocyte Antigen - DR isotype (HLADR), HLA-DRA (gene 3122)
The experiment is described as follows: BSK_BE3C_HLADR: BioMAP Diversity Plus: BE3C Assay for Human Leukocyte Antigen - DR isotype (HLADR) Biomarker Activity (AID 2283032; active means hit-call score of the fitted dose curve at least 0.9, where 1 is the maximum; inactive means score below 0.9). As to conditions: primary human bronchial epithelial cells; actives raise or lower the signal. The essentials:
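BioMAP BE3C format: human bronchial epithelium, 24 h compound treatment, ELISA detection of HLA-DR, with bidirectional analysis relative to DMSO.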

Read-out in experiment [20]: Vascular cell adhesion molecule 1 (VCAM1), VCAM1 (gene 7412)
The experiment is described as follows: BSK_4H_VCAM1: BioMAP Diversity Plus: 4H Assay for Vascular cell adhesion molecule 1 (VCAM1) Biomarker Activity (AID 2283033; active means hit-call score of the fitted dose curve at least 0.9, where 1 is the maximum; inactive means score below 0.9). As to conditions: primary human endothelial cells (HUVEC); actives raise or lower the signal. The essentials: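 In this human endothelial (HUVEC) system, biomarker ELISA was run 24 h after compound addition, and total protein in parallel wells was assessed by SRB at 560 nm; DMSO served as negative control.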

human Vitamin D Receptor (VDR), VDR (gene 7421), sequence (P11473 whole entry, looked up): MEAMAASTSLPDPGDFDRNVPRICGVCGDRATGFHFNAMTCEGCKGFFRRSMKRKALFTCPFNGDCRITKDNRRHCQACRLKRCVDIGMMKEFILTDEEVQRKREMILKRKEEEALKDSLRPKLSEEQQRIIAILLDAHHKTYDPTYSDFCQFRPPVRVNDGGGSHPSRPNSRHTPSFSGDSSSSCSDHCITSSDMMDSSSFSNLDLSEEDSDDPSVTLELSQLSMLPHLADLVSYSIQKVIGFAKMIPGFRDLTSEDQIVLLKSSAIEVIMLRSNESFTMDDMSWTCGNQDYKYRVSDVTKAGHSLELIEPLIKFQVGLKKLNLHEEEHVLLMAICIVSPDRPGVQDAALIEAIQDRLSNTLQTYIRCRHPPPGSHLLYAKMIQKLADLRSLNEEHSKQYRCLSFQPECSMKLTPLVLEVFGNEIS
human Thyroid Receptor alpha (THRa1), THRA (gene 7067), sequence (P10827 whole entry, looked up, the tested form may be a part): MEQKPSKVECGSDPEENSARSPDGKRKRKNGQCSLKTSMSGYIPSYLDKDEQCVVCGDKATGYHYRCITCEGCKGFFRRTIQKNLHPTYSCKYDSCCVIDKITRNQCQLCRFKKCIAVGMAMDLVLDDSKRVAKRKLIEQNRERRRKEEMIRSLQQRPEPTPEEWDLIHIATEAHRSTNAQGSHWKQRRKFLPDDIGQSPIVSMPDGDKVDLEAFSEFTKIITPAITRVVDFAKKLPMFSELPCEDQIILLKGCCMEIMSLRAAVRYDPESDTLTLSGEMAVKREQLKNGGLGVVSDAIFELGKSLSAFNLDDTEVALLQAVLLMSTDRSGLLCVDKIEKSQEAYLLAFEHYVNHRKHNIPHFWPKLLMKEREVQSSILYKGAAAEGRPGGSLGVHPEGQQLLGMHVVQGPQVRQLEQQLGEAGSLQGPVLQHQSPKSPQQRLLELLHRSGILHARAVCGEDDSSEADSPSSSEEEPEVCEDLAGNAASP
Retinoic acid receptor RXR-alpha (Homo sapiens), sequence (P19793 whole entry, looked up, the tested form may be a part): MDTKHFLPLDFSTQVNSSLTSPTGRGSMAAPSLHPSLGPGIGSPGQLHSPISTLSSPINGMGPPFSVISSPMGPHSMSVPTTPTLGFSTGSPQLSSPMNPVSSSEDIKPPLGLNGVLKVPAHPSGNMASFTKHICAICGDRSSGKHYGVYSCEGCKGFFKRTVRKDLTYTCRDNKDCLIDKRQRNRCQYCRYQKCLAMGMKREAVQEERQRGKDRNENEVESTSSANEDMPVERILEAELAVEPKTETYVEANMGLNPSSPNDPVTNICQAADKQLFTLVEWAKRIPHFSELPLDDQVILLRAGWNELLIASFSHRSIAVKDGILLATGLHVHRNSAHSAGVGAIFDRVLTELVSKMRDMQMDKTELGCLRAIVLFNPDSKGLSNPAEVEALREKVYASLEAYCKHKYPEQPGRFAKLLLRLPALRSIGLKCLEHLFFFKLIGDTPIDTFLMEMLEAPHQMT
human Retinoid X Receptor beta (RXRb), RXRB (gene 6257), sequence (P28702 whole entry, looked up, the tested form may be a part): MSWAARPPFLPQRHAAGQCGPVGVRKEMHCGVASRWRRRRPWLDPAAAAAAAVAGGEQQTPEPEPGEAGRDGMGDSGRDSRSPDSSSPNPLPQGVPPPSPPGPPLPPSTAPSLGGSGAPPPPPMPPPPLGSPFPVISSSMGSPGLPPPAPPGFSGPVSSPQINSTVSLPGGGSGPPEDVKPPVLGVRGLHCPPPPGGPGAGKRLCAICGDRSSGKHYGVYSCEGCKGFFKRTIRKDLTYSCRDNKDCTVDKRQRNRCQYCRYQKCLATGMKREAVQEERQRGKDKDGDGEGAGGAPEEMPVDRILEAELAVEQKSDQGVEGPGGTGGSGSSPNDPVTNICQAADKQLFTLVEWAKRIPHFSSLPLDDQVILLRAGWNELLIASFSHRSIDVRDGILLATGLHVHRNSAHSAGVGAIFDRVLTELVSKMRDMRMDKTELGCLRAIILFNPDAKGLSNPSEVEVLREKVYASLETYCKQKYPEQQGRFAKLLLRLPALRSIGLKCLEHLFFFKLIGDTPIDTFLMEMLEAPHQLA
E-selectin (Homo sapiens), sequence (P16581 whole entry, looked up): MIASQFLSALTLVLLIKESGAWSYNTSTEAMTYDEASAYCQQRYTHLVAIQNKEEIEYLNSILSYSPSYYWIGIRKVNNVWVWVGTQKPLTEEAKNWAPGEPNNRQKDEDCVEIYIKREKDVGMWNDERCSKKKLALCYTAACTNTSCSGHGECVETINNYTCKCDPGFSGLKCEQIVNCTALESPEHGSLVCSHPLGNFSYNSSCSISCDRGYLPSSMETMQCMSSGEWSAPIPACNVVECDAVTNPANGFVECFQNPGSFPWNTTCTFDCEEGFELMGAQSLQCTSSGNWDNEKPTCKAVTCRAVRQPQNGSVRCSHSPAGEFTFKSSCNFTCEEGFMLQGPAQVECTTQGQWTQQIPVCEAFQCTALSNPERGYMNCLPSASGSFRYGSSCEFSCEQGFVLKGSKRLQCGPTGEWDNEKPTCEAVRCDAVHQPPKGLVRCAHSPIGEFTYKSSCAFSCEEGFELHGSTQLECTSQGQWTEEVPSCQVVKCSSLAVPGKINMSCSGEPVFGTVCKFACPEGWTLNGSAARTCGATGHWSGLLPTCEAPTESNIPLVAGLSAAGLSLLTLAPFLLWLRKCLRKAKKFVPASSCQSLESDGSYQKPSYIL

On to `CCN(CCC#N)c1ccc(N=Nc2c(Cl)cc([N+](=O)[O-])cc2Cl)cc1`, for which the compound was called inactive in [1] and in experiment [2].

As to `CC1(C)O[C@@H]2C[C@H]3[C@@H]4C[C@H](F)C5=CC(=O)C=C[C@]5(C)[C@@]4(F)[C@@H](O)C[C@]3(C)[C@]2(C(=O)CO)O1`, the compound was called inactive in experiment [1], in [2] and in experiment [3].

As to `CCCCCCCCCCOS(=O)(=O)O`, the outcome in experiment [1], in experiment [4] and in [3] was inactive.

Take `CCC(Cc1ccccc1)(C(=O)c1ccc(N2CCOCC2)cc1)N(C)C` (stereo not drawn): the compound was called inactive in experiment [1], in [2] and in experiment [3].

Regarding `CC(C)(c1cc(Br)c(OCCO)c(Br)c1)c1cc(Br)c(OCCO)c(Br)c1`, the AC50 is 81 µM (active) in experiment [1]; 16.2 µM (active) in [5]; 11.7 µM (active) in experiment [7]; 5.24 µM (active) in experiment [8]; 18.6 µM (active) in [9]; 16.2 µM (active) in experiment [10]. Also, the AC50 in [11] was 27.6 µM (active); in experiment [12] it was 19.3 µM (active); in experiment [13] it was 0.911 µM (active); in experiment [14], 8.19 µM (active); in experiment [15], 16.2 µM (active); in [17] it was 11.7 µM (active). Moreover, the AC50 in experiment [18] was 9.45 µM (active); in experiment [20], 11.4 µM (active). For the same compound, the result in [2], in [6], in experiment [3], in experiment [16] and in [19] was inactive.

Consider `C=C[Si](C)(C)O[Si](C)(C)C=C`, for which the outcome in experiment [1], in experiment [2] and in experiment [3] was inactive.

Consider `CO[Si](CCC1CCC2OC2C1)(OC)OC` (stereo not drawn), for which the call in experiment [1] and in experiment [2] was inactive.

For `Nc1ncn([C@@H]2O[C@H](CO)[C@@H](O)[C@H]2O)c(=O)n1`, the outcome in [1], in experiment [2] and in experiment [3] was inactive.

Regarding `Cc1ccc(OC(=O)CC(C)C)cc1`, the result in experiment [1] and in [2] was inactive.

Take `Cc1cccc(C(=O)O)c1`: the outcome in experiment [1], in experiment [2] and in experiment [3] was inactive.

On to `CCOC(=O)CC`, for which the compound was called inactive in experiment [1] and in [2].

Regarding `CCN(Cc1cccc(S(=O)(=O)O)c1)c1ccc(C(=C2C=CC(=[N+](CC)Cc3cccc(S(=O)(=O)[O-])c3)C=C2)c2ccccc2)cc1`, the outcome in experiment [1], in [2] and in experiment [3] was inactive.

For the compound `C[Si](C)O[Si](C)(C)O[Si](C)(C)O[Si](C)C`, the call in experiment [1] and in [2] was inactive.

For `O=C(c1ccccc1)c1ccc(O)c(O)c1O`, the outcome in [1], in experiment [2] and in experiment [3] was inactive.

`CC1=Nc2ccc3ccccc3c2C1(C)C`: the compound was called inactive in experiment [1], in experiment [2] and in experiment [3].

With `C=C(C)C(=O)OCCOc1ccccc1`, the AC50 in [1] was 26.5 µM (active). Moreover, the result in experiment [4] and in [3] was inactive.

Turning to `Cc1oncc1C(=O)Nc1ccc(C(F)(F)F)cc1`, the result in [1] and in experiment [2] was inactive.

Turning to `O=C1CCC(=O)N1Cl`, the result in experiment [1] and in [2] was inactive.

The AC50 is the concentration giving half of the maximal activity seen.

The record behind these values is PubChem BioAssay (EPA / NIEHS).
